# Source: PubChem BioAssay (Tox21)
# Several values for one entry are separate records, joined by “and”; a condition that tells them apart may be missing. Equal entries are not always repeated. Records with an inconclusive call do not appear. A call without a number means that no potency is given here. More than one record can exist for a structure, and the calls need not agree. Activity calls are given as the source filed them. Unless noted, calls come from the whole dose curve; as a rule, active = well fitted curve in the direction sought with a large enough effect in the repeat runs; inconclusive = weak or mixed curves; inactive = no such curve, though single readings can be large; an effect the other way counts as inactive or inconclusive.
# Assays:
# [1] = qHTS assay to identify small molecule antagonists of the estrogen receptor alpha (ER-alpha) signaling pathway using the BG1 cell line in the presence of 0.1 nM 17-beta-estradiol - cell viability counter screen (AID 1259241); note: nearly all actives have a fitted effect of over 40% in size; note: potency is the fitted concentration of half-maximal effect
# How it was run: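 Following 5 days in phenol red-free medium with charcoal-stripped serum, VM7Luc4E2 cells received test compounds alongside 0.1 nM 17beta-estradiol (final) at 37C for 22 hr. Live cells were then quantified via protease-substrate fluorescence.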
# [2] = qHTS assay to identify small molecule antagonists of the androgen receptor (AR) signaling pathway using the MDA cell line in the presence of 0.5 nM R1881 - cell viability counter screen (AID 1259242); note: nearly all actives have a fitted effect of over 45% in size; note: potency is the fitted concentration of half-maximal effect
# How it was run: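 Steps: plate MDA-kb2 cells, rest 5 hr at 37C without CO2; pin in compounds in DMSO; add R1881 to 0.5 nM final; incubate 16 hr; add CellTiter-Fluor, 30 min; read fluorescence.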
# [3] = target: Androgen receptor (Homo sapiens) (UniProt P10275); assay: qHTS assay to identify small molecule antagonists of the androgen receptor (AR) signaling pathway using the MDA cell line in the presence of 0.5 nM R1881 (AID 1259243); note: nearly all actives have a fitted effect of over 50% in size; note: potency is the fitted concentration of half-maximal effect
# How it was run: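 Stably transfected MDA-kb2 cells express luciferase from an MMTV promoter bearing both AR and GR response elements. Compounds plus 0.5 nM R1881 (final) were incubated 16 hr at 37C without CO2, then luminescence measured.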
# [4] = qHTS assay to identify small molecule phospholipidosis (PLD) inducers (AID 1259344; active = well fitted curve in the direction sought with a large enough effect; an effect the other way counts as inactive or inconclusive)
# How it was run: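 Accumulated phospholipid, stained red by LipidTOX during 24 h compound treatment of HepG2 cells at 37 C, is quantified from images as pit number and intensity, normalised per cell using Hoechst-stained nuclei.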
# [5] = qHTS assay to identify small molecule HDAC inhibitors (AID 1259364);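 note: wild-type HCT-116 cells with endogenous class I/II HDAC activity; top concentration of the series differs between compounds; nearly all actives have a fitted effect of over 45% in size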
# How it was run: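 Cells (HCT-116, wild type) are seeded at 1,500 per well, incubated overnight, treated with compound in DMSO for 2 hr, then developed with HDAC-Glo I/II reagent for 30 min at room temperature.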
# [6] = qHTS assay to identify small molecule HDAC inhibitors - cell viability counter screen (AID 1259365); note: nearly all actives have a fitted effect of over 50% in size; note: potency is the fitted concentration of half-maximal effect
# How it was run: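 HCT-116 wild-type, overnight attachment; 2hr drug exposure, 37C; CellTiter-Glo luminescent ATP readout after 30min RT.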
# [7] = qHTS assay to identify small molecule agonists of the sonic hedgehog signaling (Shh) pathway - cell viability counter screen (AID 1259366); note: nearly all actives have a fitted effect of over 50% in size; note: potency is the fitted concentration of half-maximal effect
# How it was run: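 Compounds in DMSO were pin-transferred onto 3T3 Gli1-Luc cells that had settled 4hr; plates then stood 24hr at 37C and 5% CO2. One hour before the end, CellTiter-Fluor was added and fluorescence recorded.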
# [8] = qHTS assay to identify small molecule antagonists of the sonic hedgehog signaling (Shh) pathway - cell viability counter screen (AID 1259367); note: nearly all actives have a fitted effect of over 55% in size; note: potency is the fitted concentration of half-maximal effect
# How it was run: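 CellTiter-Fluor signal in conditioned medium-stimulated 3T3 Gli1-Luc cells, 23 hr compound exposure, 37C.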
# [9] = qHTS assay to identify small molecule agonists of the sonic hedgehog signaling (Shh) pathway (AID 1259368; calls by dose curve; note: nearly all actives have a fitted effect of over 15% in size; note: potency is the fitted concentration of half-maximal effect)
# How it was run: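 Cells of a mouse NIH/3T3 clone stably expressing luciferase under the Gli1 transcriptional response element are exposed to test chemicals for 24 hr at 37 C. Pathway activation is detected as a rise in luminescence.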
# [10] = qHTS assay to identify small molecule agonists of the androgen receptor (AR) signaling pathway in the presence of an antagonist - cell viability counter screen (AID 1259379); note: nearly all actives have a fitted effect of over 25% in size; note: potency is the fitted concentration of half-maximal effect
# How it was run: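 Cytotoxicity is assessed by CellTiter-Fluor in MDA-kb2 cells carrying an MMTV-driven luciferase reporter. Cells receive 3.0uM nilutamide plus compounds at 15 concentrations and incubate 16 hr at 37C without CO2 before fluorescence reading.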
# [11] = qHTS assay to identify small molecule agonists of the estrogen receptor beta (ER-beta) signaling pathway - cell viability counter screen (AID 1259380); note: nearly all actives have a fitted effect of over 30% in size; note: potency is the fitted concentration of half-maximal effect
# How it was run: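 Cytotoxicity is measured in parallel with the reporter screen: after 16 hr compound exposure at 37C and a 2 hr LiveBLAzer step, CellTiter-Glo is added to the same ER-beta-UAS-bla HEK293T wells and luminescence read after 30 min.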
# [12] = qHTS assay to identify small molecule antagonists of the estrogen receptor beta (ER-beta) signaling pathway - cell viability counter screen (AID 1259382); note: nearly all actives have a fitted effect of over 55% in size; note: potency is the fitted concentration of half-maximal effect
# How it was run: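 Cytotoxicity counter screen multiplexed with the beta-lactamase antagonist assay: GripTite HEK293T ER-beta-bla cells were treated 16 hr with test chemicals in the presence of 1nM 17-beta-estradiol, and viability was measured by CellTiter-Glo.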
# [13] = target: Estrogen receptor (Homo sapiens) (UniProt P03372); assay: qHTS assay to identify small molecule agonists of the estrogen receptor alpha (ER-alpha) signaling pathway in the presence of an antagonist (AID 1259383; calls by dose curve; note: top concentration of the series differs between compounds; nearly all actives have a fitted effect of over 15% in size)
# How it was run: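 Agonist-mode confirmation in the presence of the ER antagonist ICI-182,780 at 10.0nM final. Breast-derived VM7Luc4E2 reporter cells were exposed to compounds for 22hr, and ERE-driven luciferase was quantified by luminescence.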
# [14] = qHTS assay to identify small molecule antagonists of the sonic hedgehog signaling (Shh) pathway (AID 1259369; calls by dose curve; note: nearly all actives have a fitted effect of over 45% in size; note: potency is the fitted concentration of half-maximal effect)
# How it was run: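 Cells are plated and held 4hr at 37 C, compounds (DMSO) are pinned in, conditioned medium is added to stimulate the pathway, and after 24hr luciferase reagent is added for 30min before luminescence is read.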
# [15] = target: Androgen receptor (Homo sapiens) (UniProt P10275); assay: qHTS assay to identify small molecule agonists of the androgen receptor (AR) signaling pathway in the presence of an antagonist (AID 1259381; calls by dose curve; note: nearly all actives have a fitted effect of over 15% in size)
# How it was run: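 Agonist-mode confirmation screen: human MDA-kb2 cells stably expressing luciferase under an MMTV promoter bearing AR and GR response elements, co-treated with 3.0uM nilutamide (final). Luminescence measured after 16hr compound incubation.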
# [16] = qHTS assay to identify small molecule agonists or antagonists of the thyroid stimulating hormone receptor (TSHR) signaling pathway - wild type cell line counter screen (AID 1259384; calls by dose curve)
# How it was run: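 Counter screen in untransfected Hek293: compounds (15-point titration, triplicate) plus phosphodiesterase inhibitor Ro20-1724 added after 18 h plating; 30 min RT. Intracellular cAMP via competitive d2/cryptate immunoassay, 1 h incubation.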
# [17] = target: Estrogen receptor (Homo sapiens) (UniProt P03372); assay: qHTS assay to identify small molecule antagonists of the estrogen receptor alpha (ER-alpha) signaling pathway using the BG1 cell line in the presence of 0.1 nM 17-beta-estradiol (AID 1259244); note: nearly all actives have a fitted effect of over 50% in size; note: potency is the fitted concentration of half-maximal effect
# How it was run: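 Antagonist mode: compounds in DMSO are pinned onto VM7Luc4E2 reporter cells, 0.1 nM final 17beta-estradiol is added, and after 22 h at 37C luciferase luminescence is measured with ONE-Glo.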
# [18] = target: Estrogen receptor beta (Homo sapiens) (UniProt Q92731); assay: qHTS assay to identify small molecule agonists of the estrogen receptor beta (ER-beta) signaling pathway (AID 1259377; active = well fitted activation curve with a large enough effect in the signal ratio in the repeat runs, not every such curve was filed as active; the % refers to the signal ratio)
# How it was run: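 qHTS in ER-beta-UAS-bla HEK293T cells: 6 hr settling, then 16 hr compound at 37C, then LiveBLAzer substrate 2 h at RT before fluorescence reading.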
# [19] = target: Estrogen receptor beta (Homo sapiens) (UniProt Q92731); assay: qHTS assay to identify small molecule antagonists of the estrogen receptor beta (ER-beta) signaling pathway (AID 1259378; active = well fitted inhibition curve with a large enough effect in the signal ratio in the repeat runs, not every such curve was filed as active; the % refers to the signal ratio; note: potency is the fitted concentration of half-maximal effect)
# How it was run: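 Antagonist mode: compounds added to beta-lactamase reporter HEK293T ER-beta-UAS cells stimulated with E2 (1nM final), 16 hr at 37C. LiveBLAzer B/G FRET substrate, 2 hours room temperature, fluorescence read-out.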
# [20] = target: Thyrotropin receptor (Homo sapiens) (UniProt P16473); assay: qHTS assay to identify small molecule antagonists of the thyroid stimulating hormone receptor (TSHR) signaling pathway (AID 1259385; calls by dose curve; note: nearly all actives have a fitted effect of over 20% in size)
# How it was run: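 Antagonist mode: compound-treated TSHR-expressing HEK293 cells were stimulated with 1.5 ng/mL TSH (final) in presence of Ro20-1724 for 30 min at RT. HTRF cAMP detection after 1 h; each compound tested at 15 concentrations, triplicate.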
# Sequence of Thyrotropin receptor (Homo sapiens) (P16473 whole entry, looked up): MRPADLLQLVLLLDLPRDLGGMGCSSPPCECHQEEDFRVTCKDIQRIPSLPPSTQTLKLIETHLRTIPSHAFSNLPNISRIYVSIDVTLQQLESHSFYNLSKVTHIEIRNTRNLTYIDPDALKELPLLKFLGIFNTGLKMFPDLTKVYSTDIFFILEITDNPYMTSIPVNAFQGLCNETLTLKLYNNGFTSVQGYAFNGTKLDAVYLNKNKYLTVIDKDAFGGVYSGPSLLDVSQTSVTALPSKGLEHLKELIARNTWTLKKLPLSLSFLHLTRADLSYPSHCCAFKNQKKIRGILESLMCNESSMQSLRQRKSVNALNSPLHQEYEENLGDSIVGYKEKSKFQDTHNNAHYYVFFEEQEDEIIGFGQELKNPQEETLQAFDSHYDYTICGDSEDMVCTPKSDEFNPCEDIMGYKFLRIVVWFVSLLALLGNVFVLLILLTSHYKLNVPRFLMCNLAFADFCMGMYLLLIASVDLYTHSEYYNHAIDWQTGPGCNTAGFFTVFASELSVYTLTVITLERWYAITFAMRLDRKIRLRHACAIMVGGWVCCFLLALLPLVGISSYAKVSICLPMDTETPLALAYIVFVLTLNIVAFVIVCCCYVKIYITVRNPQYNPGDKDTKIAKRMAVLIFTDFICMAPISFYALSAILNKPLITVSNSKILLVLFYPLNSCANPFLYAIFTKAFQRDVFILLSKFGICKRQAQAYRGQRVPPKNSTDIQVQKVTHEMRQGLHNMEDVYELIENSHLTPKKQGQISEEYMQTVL
# Sequence of Estrogen receptor beta (Homo sapiens) (Q92731 whole entry, looked up): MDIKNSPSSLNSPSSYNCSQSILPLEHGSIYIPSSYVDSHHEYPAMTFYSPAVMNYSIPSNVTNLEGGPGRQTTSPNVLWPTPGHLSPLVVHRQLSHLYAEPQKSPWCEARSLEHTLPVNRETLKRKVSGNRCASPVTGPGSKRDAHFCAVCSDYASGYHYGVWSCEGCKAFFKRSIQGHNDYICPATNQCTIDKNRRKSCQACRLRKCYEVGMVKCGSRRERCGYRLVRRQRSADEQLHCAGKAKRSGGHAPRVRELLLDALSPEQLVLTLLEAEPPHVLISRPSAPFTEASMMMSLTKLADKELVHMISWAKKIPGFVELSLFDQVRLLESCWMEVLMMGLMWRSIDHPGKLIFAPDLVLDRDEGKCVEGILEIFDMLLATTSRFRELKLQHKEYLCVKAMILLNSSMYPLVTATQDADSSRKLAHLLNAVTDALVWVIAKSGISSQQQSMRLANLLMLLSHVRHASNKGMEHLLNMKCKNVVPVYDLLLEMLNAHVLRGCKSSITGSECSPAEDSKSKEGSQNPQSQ
# Sequence of Estrogen receptor (Homo sapiens) (P03372 whole entry, looked up): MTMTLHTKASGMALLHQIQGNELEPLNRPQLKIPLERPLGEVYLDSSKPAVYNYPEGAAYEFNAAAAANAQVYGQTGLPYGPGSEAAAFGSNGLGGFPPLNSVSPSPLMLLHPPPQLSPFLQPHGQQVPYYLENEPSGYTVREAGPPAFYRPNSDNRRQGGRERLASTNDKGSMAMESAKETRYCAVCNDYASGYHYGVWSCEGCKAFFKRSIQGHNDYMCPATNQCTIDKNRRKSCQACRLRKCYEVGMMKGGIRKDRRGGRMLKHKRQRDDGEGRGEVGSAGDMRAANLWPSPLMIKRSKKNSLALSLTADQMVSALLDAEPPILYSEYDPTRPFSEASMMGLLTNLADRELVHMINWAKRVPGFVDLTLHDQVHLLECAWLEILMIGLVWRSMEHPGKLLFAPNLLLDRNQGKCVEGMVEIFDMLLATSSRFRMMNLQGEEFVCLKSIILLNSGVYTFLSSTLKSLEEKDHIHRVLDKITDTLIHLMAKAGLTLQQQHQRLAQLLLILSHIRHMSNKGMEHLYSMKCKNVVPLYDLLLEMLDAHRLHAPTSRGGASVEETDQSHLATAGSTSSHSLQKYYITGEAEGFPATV
# Sequence of Androgen receptor (Homo sapiens) (P10275 whole entry, looked up): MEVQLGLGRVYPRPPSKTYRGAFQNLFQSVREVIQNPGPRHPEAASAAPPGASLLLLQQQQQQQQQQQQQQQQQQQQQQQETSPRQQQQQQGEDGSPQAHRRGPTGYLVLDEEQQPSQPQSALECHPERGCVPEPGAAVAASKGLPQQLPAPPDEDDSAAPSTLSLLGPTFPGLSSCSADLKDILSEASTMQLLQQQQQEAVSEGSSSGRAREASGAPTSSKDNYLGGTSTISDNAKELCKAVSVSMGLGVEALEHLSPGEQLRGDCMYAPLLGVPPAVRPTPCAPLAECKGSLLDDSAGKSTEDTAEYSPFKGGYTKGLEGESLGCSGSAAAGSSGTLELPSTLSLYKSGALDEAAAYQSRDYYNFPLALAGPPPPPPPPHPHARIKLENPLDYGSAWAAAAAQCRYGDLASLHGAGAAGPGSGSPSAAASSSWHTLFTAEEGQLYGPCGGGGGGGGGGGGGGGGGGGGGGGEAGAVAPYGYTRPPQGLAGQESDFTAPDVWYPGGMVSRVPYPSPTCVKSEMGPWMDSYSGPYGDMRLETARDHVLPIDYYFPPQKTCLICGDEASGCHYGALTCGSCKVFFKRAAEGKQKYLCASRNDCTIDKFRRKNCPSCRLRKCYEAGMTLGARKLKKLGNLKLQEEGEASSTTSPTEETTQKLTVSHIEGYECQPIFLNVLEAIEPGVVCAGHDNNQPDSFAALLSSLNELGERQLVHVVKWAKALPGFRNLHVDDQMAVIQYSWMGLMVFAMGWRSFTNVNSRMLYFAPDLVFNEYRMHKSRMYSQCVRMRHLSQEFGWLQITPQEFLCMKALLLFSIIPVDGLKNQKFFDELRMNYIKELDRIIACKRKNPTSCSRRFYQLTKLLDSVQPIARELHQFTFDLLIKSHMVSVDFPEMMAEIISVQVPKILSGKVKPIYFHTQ
Compound,Potency [1],Potency [2],Potency [3],outcome [4],Potency [5],Potency [6],Potency [7],Potency [8],Potency [9],Potency [10],Potency [11],Potency [12],Potency [13],Potency [14],Potency [15],Potency [16],Potency [17],Potency [18],Potency [19],Potency [20]
CC(C)NCC(O)c1ccccc1Cl (centres undefined),inactive,inactive,inactive,inactive,inactive,inactive,inactive,inactive,inactive,inactive,inactive,inactive,inactive,–,–,–,–,–,–,–
COP(=O)(OC)O/C(=C\Cl)c1cc(Cl)c(Cl)cc1Cl,inactive,inactive,68.6 µM (active),–,inactive,–,–,inactive,inactive,–,–,inactive,inactive,inactive,inactive,inactive,–,–,–,–
O=C1C(Cl)=C(Cl)C(=O)C(Cl)=C1Cl,inactive,48.4 µM (active),27.2 µM (active) and 24.3 µM (active),–,–,inactive,24.2 µM (active) and 24.3 µM (active),60.9 µM (active) and 24.3 µM (active),inactive,60.9 µM (active) and inactive,60.9 µM (active) and 54.5 µM (active),60.9 µM (active),–,4.84 µM (active) and 12.2 µM (active),inactive,–,inactive,–,–,–
S=C=NCCc1ccccc1,inactive,inactive,48.7 µM (active),–,–,–,inactive,inactive,61.3 µM (active),–,–,inactive,–,inactive,–,inactive,inactive,inactive,30.7 µM (active),inactive
[O]=[Cr](=[O])([OH])[O][Cr](=[O])(=[O])[OH],inactive,inactive,30.9 µM (active) and 54.4 µM (active),inactive,inactive,inactive,–,21.9 µM (active) and 30.6 µM (active),inactive,27.6 µM (active) and 54.4 µM (active),24.6 µM (active) and 54.4 µM (active),–,inactive,1.95 µM (active) and 2.16 µM (active),–,inactive,–,–,–,inactive
ClC1(Cl)C2(Cl)C3(Cl)C4(Cl)C(Cl)(Cl)C5(Cl)C3(Cl)C1(Cl)C5(Cl)C24Cl (centres undefined),inactive,inactive,inactive,–,inactive,–,inactive,inactive,inactive,inactive,–,inactive,inactive,inactive,–,inactive,inactive,–,–,inactive
[Cl][Hg][c]1ccccc1,9.69 µM (active),8.63 µM (active),2.43 µM (active),–,–,13.7 µM (active),545 nM (active),0.864 µM (active),inactive,12.2 µM (active),3.44 µM (active),3.06 µM (active),inactive,0.0243 µM (active),–,–,–,–,–,–
CC(C)=CC1C(C(=O)OC(C#N)c2cccc(Oc3ccccc3)c2)C1(C)C (centres undefined),inactive,inactive,inactive,–,inactive,inactive,inactive,inactive,inactive,inactive,inactive,inactive,–,inactive,–,inactive,–,inactive,inactive,inactive
Cc1ccc(C)c2ccccc12,inactive,inactive,inactive,–,inactive,inactive,–,inactive,inactive,inactive,inactive,inactive,–,inactive,–,–,–,–,inactive,–
CCOC(=O)Cc1ccccc1,inactive,inactive,inactive,–,inactive,inactive,inactive,inactive,inactive,inactive,inactive,inactive,inactive,inactive,–,inactive,–,inactive,inactive,inactive
CC(Cc1ccccc1)N(C)Cc1ccco1 (centres undefined),inactive,inactive,inactive,–,inactive,inactive,inactive,inactive,inactive,inactive,inactive,inactive,–,inactive,–,inactive,inactive,–,–,inactive
BrCCCBr,inactive,inactive,inactive,–,inactive,inactive,inactive,inactive,inactive,inactive,inactive,inactive,–,–,–,inactive,–,–,–,inactive
CCOP(=O)(OCC)Oc1nc(Cl)c(Cl)cc1Cl,inactive,inactive,inactive,–,–,inactive,inactive,inactive,inactive,inactive,8.58 µM (active),–,–,–,–,–,–,–,–,–
N#Cc1sc2c(=O)c3ccccc3c(=O)c=2sc1C#N,5.45 µM (active),13.7 µM (active),4.86 µM (active),–,–,30.6 µM (active),8630 nM (active),9.69 µM (active),inactive,17.2 µM (active),21.7 µM (active),17.2 µM (active),inactive,3.86 µM (active),inactive,inactive,2.43 µM (active),–,–,–
CCNS(=O)(=O)C(F)(F)C(F)(F)C(F)(F)C(F)(F)C(F)(F)C(F)(F)C(F)(F)C(F)(F)F,inactive,inactive,inactive,–,inactive,inactive,–,65.7 µM (active),inactive,–,23.3 µM (active),inactive,–,32.9 µM (active),–,inactive,–,–,–,inactive
CN(C)C(=S)SSC(=S)N(C)C,676 nM (active) and 6.86 µM (active) and 266 nM (active),214 nM (active) and 217 nM (active),107 nM (active) and 172 nM (active) and 188 nM (active),inactive,inactive,inactive,427 nM (active) and 545 nM (active) and 422 nM (active),191 nM (active) and 611 nM (active) and 1.19 µM (active),inactive,60.3 µM (active) and 68.6 µM (active) and inactive,135 nM (active) and 1.72 µM (active) and 119 nM (active),479 nM (active) and 273 nM (active) and 237 nM (active),inactive,47.9 nM (active) and 306 nM (active) and 531 nM (active),–,–,191 nM (active) and 273 nM (active) and 237 nM (active),–,–,–
